# Data from PubChem BioAssay AID1347156 (National Center for Advancing Translational Sciences (NCATS), 2019).
# Records with an inconclusive call do not appear. Calls of active or inactive are those of the source. Calls come from the whole dose curve; as a rule, active = well fitted cell-killing curve with a large enough effect; inconclusive = small, poorly fitted or top-dose-only effect; inactive = flat fitted curve, though single readings scatter.
# Test: DAPI mCherry counterscreen qHTS for Zika virus inhibitors; note: nearly all actives have a fitted effect of over 55% in size
# Procedure, shortened: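 Imaging read-out after fixation and Hoechst nuclear staining: percent infection from mCherry-positive cells (above 3 SD of negative controls) and nuclear counts. Setup: Vero cells pre-plated overnight, compound added, infected with ZIKV-mCherry (MOI 1), 48-72 hrs, 37 degrees C.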
# Potency is the fitted concentration of half-maximal effect.
row,SMILES,Potency
1,Oc1cc2ccccc2c2ccccc12,10 µM (active)
2,Cc1cc(C)cc(C(=O)N(C)[C@H](Cc2ccc(-c3ccccc3)cc2)C(=O)N[C@@H](Cc2c[nH]c3ccccc23)C(=O)O)c1,8.91 µM (active)
3,O=C(O)c1c(Br)c(Br)c(Br)c(Br)c1C1c2ccc(O)cc2Oc2cc(O)ccc21,20 µM (active)
4,O=C(Nc1ccc(C(=O)OCc2cc(=O)n3c4c(sc3n2)CCCC4)cc1)c1ccc(F)cc1,inactive
5,Cc1ccc(-n2[nH]c(C)c(N=Nc3cccc(-c4cccc(C(=O)O)c4)c3O)c2=O)cc1C,14.1 µM (active)
6,O=C(O)c1ccc(S(=O)(=O)N(Cc2ccc(OC(F)(F)F)cc2)c2ncc(C(F)(F)F)cc2Cl)cc1,25.1 µM (active)
7,O=S(=O)(O)c1ccc2c(N=Nc3ccc(S(=O)(=O)O)c4ccccc34)c(O)c(S(=O)(=O)O)cc2c1,inactive
8,COc1cnc(-c2ccc(Cn3c(CC(C)(C)C(=O)O)c(SC(C)(C)C)c4cc(OC[C@@H]5Cc6ccccc6N5C(C)=O)ccc43)cc2)nc1,15.8 µM (active)
9,CC(=O)Nc1ccc(S(=O)(=O)O)c2cc(S(=O)(=O)O)c(N=Nc3ccc(N=Nc4ccc(S(=O)(=O)O)cc4)c4ccc(S(=O)(=O)O)cc34)c(O)c12,inactive
10,COc1cc(C)c(C(=O)OC2C(C)OC(OC3CCC(C)C4C3C=C(C)C3/C(C)=C\CC/C(C)=C/C5(C)C=C(C(=O)O)C(C)CC56OC(=O)/C(=C(\O)C34C)C6=O)C(O)C2O)c(OC)c1 (configuration not stated),inactive
11,C[C@H](NC(=O)C(=O)Nc1ccccc1C(C)(C)C)C(=O)N[C@@H](CC(=O)O)C(=O)COc1c(F)c(F)cc(F)c1F,inactive
12,Cc1ccc(S(=O)(=O)Nc2cc(SCC(=O)O)c(O)c3ccccc23)cc1[N+](=O)[O-],8.91 µM (active)
13,Oc1c(Cl)cc(Cl)cc1Sc1cc(Cl)cc(Cl)c1O,inactive
14,O=C(O)COc1ccc(-c2nccc3c2C(=O)N(Cc2cccc(C(F)(F)F)c2)CC(COc2ccc4cnccc4c2)O3)cc1 (configuration not stated),inactive
15,O=C(O)c1ccc(NC(=O)c2cn(-c3ccccc3)nc2-c2ccc(Br)cc2)cc1,35.5 µM (active)
16,O=c1c(O)c(Br)ccc2c(Br)c(O)c(O)c(O)c12,inactive

row,SMILES,Potency
1,COc1ccc(S(=O)(=O)Nc2cc(-c3c(O)ccc4ccccc34)c(O)c3ccccc23)cc1,10 µM (active)
2,CC1(C(=O)O)NCCc2cc(O)c(O)cc21 (configuration not stated),inactive
3,O=C(Nc1cccc2c(=O)cc(-c3nn[nH]n3)oc12)c1ccc(OCCCCc2ccccc2)cc1,35.5 µM (active)
4,CC1(C)CCC(CN2CCN(c3ccc(C(=O)NS(=O)(=O)c4ccc(NCC5CCOCC5)c([N+](=O)[O-])c4)c(Oc4cnc5[nH]ccc5c4)c3)CC2)=C(c2ccc(Cl)cc2)C1,5.62 µM (active)
5,CCS(=O)(=O)c1cccc(C(=O)Nc2ccc(-c3nc4ccccc4s3)c(O)c2)c1,14.1 µM (active)
6,O=C(OC1Cc2c(O)cc(O)cc2OC1c1cc(O)c(O)c(O)c1-c1c(C2Oc3cc(O)cc(O)c3CC2OC(=O)c2cc(O)c(O)c(O)c2)cc(O)c(O)c1O)c1cc(O)c(O)c(O)c1 (configuration not stated),inactive
7,COc1ccc2c(c1)Oc1nc(-c3ccc(C)s3)nc(SCC(=O)Nc3cccc(C(=O)O)c3)c1C2,inactive
8,Cc1cc(CN2CCN(c3c(Br)cnc4nc(-c5ccc(N6CCN(C)CC6)cc5)[nH]c34)CC2)no1,10 µM (active)
9,Cc1cccc(C(=O)Nc2ccc(C(=O)OCc3cc(=O)n4nc(C5CC5)sc4n3)cc2)c1,15.8 µM (active)
10,CN(C)[C@@H]1C(=O)C(C(=O)NCN2CCCC2)=C(O)[C@@]2(O)C(=O)C3=C(O)c4c(O)cccc4[C@@](C)(O)C3C[C@@H]12 (some centres not stated),inactive
11,CCCCCCCOc1cc2c(cc1/C(C)=C/c1ccc(C(=O)O)cc1)C(C)(C)CCS2(=O)=O,15.8 µM (active)
12,COc1ccc(-c2cc(=O)c3c(O)cc(O)c(-c4cc(-c5cc(=O)c6c(O)cc(O)cc6o5)ccc4OC)c3o2)cc1,12.6 µM (active)
13,CC1CCC(C(=O)N(c2cc(C#CC(C)(C)C)sc2C(=O)O)C2CCC(O)CC2)CC1 (configuration not stated),25.1 µM (active)
14,CC(C)=CCCC1(C)C=Cc2c(O)c3c(c(CC=C(C)C)c2O1)OC12C(=CCCC1C(C)(C)O[C@@]2(C/C=C(\C)C(=O)O)C(=O)O)C3=O (some centres not stated),15.8 µM (active)
15,CCCCc1nn2c(=O)cc(COC(=O)c3ccc(NC(=O)CCc4ccccc4)cc3)nc2s1,inactive
16,CC(C)=CCc1c2c(c3occ(-c4ccc(O)c(O)c4)c(=O)c3c1O)C=CC(C)(C)O2,8.91 µM (active)
